We go through four molecules from PubChem BioAssay (EPA / NIEHS).

Results filed as inconclusive are left out. Active and inactive are the calls of the source. How the source made its calls, unless noted: active means hit-call score of the fitted dose curve at least 0.9, where 1 is the maximum; inactive means score below 0.9.

Test [1] in a line: ATG_PBREM_CIS: Attagene CIS-FACTORIAL HepG2 Assay for human Phenobarbital-responsive Enhancer Module (PBREM) (AID 2282955). As to conditions: HepG2 PBREM cis-reporter, Attagene multiplexed transcription; actives raise or lower the signal. A digest of the protocol: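 Cells were transfected with cis-element reporter units and treated for 24 h, after which RNA was extracted and reporter transcripts measured by RT-PCR and capillary electrophoresis.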

Test [2] has as its target Paired box protein Pax-6 (Homo sapiens) (UniProt P26367). Nature of the test: ATG_Pax6_CIS: Attagene CIS-FACTORIAL HepG2 Assay for human Paired Box 6 (PAX6) (AID 2282956). The following applies: HepG2 CIS-FACTORIAL PAX6 reporter transcription, RNA readout; actives raise or lower the signal. A digest of the protocol:
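After twenty-four hours of chemical exposure, transfected HepG2 cells are harvested for RNA. Cis-promoter reporter transcripts are amplified, fluorescently labelled and sized by capillary electrophoresis, with gain and loss of signal scored against DMSO.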

A short description of test [3]: ATG_PXRE_CIS: Attagene CIS-FACTORIAL HepG2 Assay for human Pregnane X Receptor Element (PXRE) (AID 2282957). The following applies: HepG2 Attagene CIS-FACTORIAL PXRE reporter, mRNA; actives raise or lower the signal. The method, boiled down: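 HepG2 cells transiently transfected with cis-element-driven multiplexed reporter units; after 24 h chemical exposure, reporter mRNA measured by RT-PCR, 6-FAM labelling, HpaI digestion and capillary electrophoresis. Bidirectional fitting relative to DMSO.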

Test [4] in a line: ATG_PPRE_CIS: Attagene CIS-FACTORIAL HepG2 Assay for human Peroxisome Proliferator-activated Response Element (PPRE) (AID 2282958). The following applies: HepG2 PPRE cis-element reporter, Attagene transcription factor profiling; actives raise or lower the signal. The method, boiled down:
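In this cell-based multiplex, a PPRE cis element drives a reporter sequence in transiently transfected HepG2 cells. Following 24 h treatment, labeled cDNA amplicons are sized and quantified by capillary electrophoresis, with DMSO defining baseline.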

A short description of test [5]: ATG_RORE_CIS: Attagene CIS-FACTORIAL HepG2 Assay for human RAR-related Orphan Receptor Element (RORE) (AID 2282959). As to conditions: HepG2 Attagene cis-factorial RORE reporter, mRNA; actives raise or lower the signal. The method, boiled down:
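Endogenous factor activity at a cis response element is read as reporter transcript levels in HepG2 cells, 24 h post-dose. Transcripts are quantified by RT-PCR with capillary electrophoresis, and data fitted in both directions against DMSO.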

Test [6] can be described thus: ATG_Sox_CIS: Attagene CIS-FACTORIAL HepG2 Assay for human SRY-box transcription factor (SOX) (AID 2282960). The following applies: HepG2 Attagene cis-factorial SOX reporter, mRNA; actives raise or lower the signal. A digest of the protocol:
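Measures mRNA induction of a SOX1-associated reporter in HepG2 after 24 h dosing. Fluorescently labelled RT-PCR fragments are separated by capillary electrophoresis, and gain or loss relative to DMSO control is fitted.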

Test [7] deals with Transcription factor Sp1 (Homo sapiens) (UniProt P08047). Nature of the test: ATG_Sp1_CIS: Attagene CIS-FACTORIAL HepG2 Assay for human Specificity Protein 1 (Sp1) (AID 2282961). The following applies: HepG2 Sp1 cis-reporter transcription, actives raise or lower the signal. The method, boiled down:
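Cells: HepG2, transiently transfected with cis-regulated multiplexed reporters. Exposure: 24 h. Detection: reporter transcripts amplified, fluorescently labeled, restriction-digested and sized by capillary electrophoresis. Analysis: bidirectional fit relative to DMSO.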

Test [8] concerns the target Signal transducer and activator of transcription 3 (Homo sapiens) (UniProt P40763). Nature of the test: ATG_STAT3_CIS: Attagene CIS-FACTORIAL HepG2 Assay for human Signal Transducer and Activator of Transcription 3 (STAT3) (AID 2282963). As to conditions: HepG2, Attagene cis-factorial STAT3 reporter transcription; actives raise or lower the signal. The method, boiled down: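 Endogenous STAT3-responsive cis-element activity was read in transiently transfected HepG2 cells after 24 h treatment. Reporter transcripts were quantified via RT-PCR and capillary electrophoresis, with DMSO as negative control and bidirectional curve fitting.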

Test [9] in a line: ATG_TA_CIS: Attagene CIS-FACTORIAL HepG2 Assay for human TA Basal Promoter (AID 2282964). As to conditions: HepG2 Attagene CIS-factorial TA basal promoter reporter; actives raise or lower the signal. A digest of the protocol: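 Read-out: fluorescent reporter-transcript fragments resolved by capillary electrophoresis after RT-PCR and HpaI digestion. Source: HepG2 cells carrying transiently transfected multi-reporter cis constructs, treated 24 h. Endpoint fitted bidirectionally relative to DMSO.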

Test [10] can be described thus: ATG_TCF_b_cat_CIS: Attagene CIS-FACTORIAL HepG2 Assay for human T-Cell-Factor with beta-catenin (TCF/b-cat) (AID 2282965). The following applies: HepG2 TCF/beta-catenin cis-reporter transcription, actives raise or lower the signal. A digest of the protocol:
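Endogenous transcription factor activity is captured through cis-promoter reporter constructs transiently introduced into human HepG2 liver cells. Induced reporter mRNA is measured after 24 h and fitted bidirectionally relative to DMSO.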

A short description of test [11]: ATG_VDRE_CIS: Attagene CIS-FACTORIAL HepG2 Assay for human Vitamin D Receptor Element (VDRE) (AID 2282968). The following applies: HepG2 VDRE cis-reporter transcription, actives raise or lower the signal. A digest of the protocol:
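Reporter mRNA induction, quantified by capillary electrophoresis of fluorescently labelled RT-PCR products, was read 24 h after dosing HepG2 cells carrying transiently transfected cis-regulated reporter units; gain or loss relative to DMSO.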

The target in test [12] is Estrogen receptor (Homo sapiens) (UniProt P03372). As to the kind of experiment: ATG_ERa_TRANS: Attagene TRANS-FACTORIAL HepG2 Assay for human Estrogen Receptor alpha (ERa) (AID 2282970; active means hit-call score of the fitted dose curve at least 0.9, where 1 is the maximum). The following applies: HepG2 Attagene TRANS ERa GAL4 reporter, mRNA. A digest of the protocol: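 HepG2 cells transiently transfected with multiplexed GAL4-UAS reporter units read out chimeric NR-Gal4 activity. After 24 h compound exposure, reporter mRNA was quantified by RT-PCR, 6-FAM labeling, HpaI digestion and capillary electrophoresis, relative to DMSO.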

Test [13] addresses X-box-binding protein 1 (Homo sapiens) (UniProt P17861). Nature of the test: ATG_Xbp1_CIS: Attagene CIS-FACTORIAL HepG2 Assay for human X-box Binding Protein 1 (XBP1) (AID 2282972). The following applies: HepG2 XBP1 cis-element reporter, Attagene multiplex; actives raise or lower the signal. The method, boiled down:
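After a 24-hour chemical exposure of HepG2 cells carrying cis-regulated reporters, reporter mRNA levels are assessed. Quantification uses RT-PCR, 6-FAM labelling and capillary electrophoresis. Gain- or loss-of-signal is fitted against DMSO.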

A short description of test [14]: ATG_M_19_TRANS: Attagene TRANS-FACTORIAL HepG2 Assay for M19 Transcription Factor (Internal Marker) (AID 2282974; active means hit-call score of the fitted dose curve at least 0.9, where 1 is the maximum). The following applies: HepG2 Attagene TRANS-FACTORIAL M19 internal marker reporter. A digest of the protocol: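 Reporter mRNA induction was measured in transfected HepG2 cells 24 h after dosing. Endpoint fitted upward relative to DMSO and serves as a background control within the multiplexed TRANS panel.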

Test [15] can be described thus: ATG_SREBP_CIS: Attagene CIS-FACTORIAL HepG2 Assay for human Sterol Regulatory Element Binding (SREBP) (AID 2282962). As to conditions: HepG2 Attagene cis-factorial SREBP reporter, mRNA; actives raise or lower the signal. The method, boiled down:
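Twenty-four hours after chemical dosing of transfected HepG2 cultures, reporter RNA was converted to cDNA, amplified, end-labelled with 6-FAM and resolved by capillary electrophoresis. Responses were fitted relative to DMSO.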

Test [16] concerns the target Nuclear receptor subfamily 1 group I member 3 (Homo sapiens) (UniProt Q14994). Nature of the test: ATG_CAR_TRANS: Attagene TRANS-FACTORIAL HepG2 Assay for human Constitutive Androstane Receptor (CAR) (AID 2282969; active means hit-call score of the fitted dose curve at least 0.9, where 1 is the maximum;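 further: activators raise reporter mRNA above DMSO so AC50 marks induction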). As to conditions: HepG2 Attagene TRANS-FACTORIAL CAR reporter. The method, boiled down: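 Readout is reporter mRNA induction, quantified by fluorescent primer extension and capillary electrophoresis after RT-PCR. Cells were HepG2 transiently carrying chimeric NR-Gal4 constructs with GAL4-UAS reporters, treated for 24 h; activity scored upward from DMSO.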

Test [17] in a line: ATG_GAL4_TRANS: Attagene TRANS-FACTORIAL HepG2 Assay for GAL4 (Internal Marker) (AID 2282976; active means hit-call score of the fitted dose curve at least 0.9, where 1 is the maximum). The following applies: HepG2 Attagene TRANS GAL4 internal marker reporter. The method, boiled down:
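Background-control readout: GAL4-UAS reporter transcript in transiently transfected HepG2 cells after 24 h compound exposure. Measured by RT-PCR, 6-FAM primer extension, HpaI digest and capillary electrophoresis; gain-of-signal fit versus DMSO.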

Test [18] in a line: ATG_TAL_CIS: Attagene CIS-FACTORIAL HepG2 Assay for human TAL Basal Promoter (AID 2282966).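 Further: background control endpoint measuring basal TAL promoter reporter mRNA not a specific factor.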 The following applies: HepG2 Attagene cis-factorial TAL promoter reporter; actives raise or lower the signal. The method, boiled down: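 HepG2 cells transiently transfected with multiplexed cis-promoter reporter units, dosed 24 h. Reporter mRNA quantified by RT-PCR, 6-FAM labelling, HpaI digestion and capillary electrophoresis; TAL basal promoter serves as background control, fitted bidirectionally versus DMSO.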

Test [19] can be described thus: ATG_TGFb_CIS: Attagene CIS-FACTORIAL HepG2 Assay for human Transforming Growth Factor (TGF) (AID 2282967). The following applies: HepG2 Attagene CIS TGFb reporter, mRNA transcription; actives raise or lower the signal. The method, boiled down:
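Transient MRTU transfection of HepG2 (FuGene 6). Dose 24 h. TriZol RNA, oligo(dT) RT, PCR, 6-FAM primer extension, HpaI cut, CE. Bidirectional fit, DMSO = baseline.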

Test [20] addresses Steroid hormone receptor ERR1 (Homo sapiens) (UniProt P11474). As to the kind of experiment: ATG_ERRa_TRANS: Attagene TRANS-FACTORIAL HepG2 Assay for human Estrogen-Related Receptor alpha (ERRa) (AID 2282971; active means hit-call score of the fitted dose curve at least 0.9, where 1 is the maximum). The following applies: HepG2 Attagene TRANS reporter, ERRa transactivation. A digest of the protocol:
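HepG2 cells transiently transfected with GAL4-UAS reporter units and chimeric NR-Gal4 constructs; after 24 hour compound incubation, reporter mRNA quantified by RT-PCR, fluorescent labelling and capillary electrophoresis, gain of signal versus DMSO.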

By AC50 is commonly meant the concentration giving half of the maximal activity seen.

Chain of Transcription factor Sp1 (Homo sapiens) (P08047 whole entry, looked up): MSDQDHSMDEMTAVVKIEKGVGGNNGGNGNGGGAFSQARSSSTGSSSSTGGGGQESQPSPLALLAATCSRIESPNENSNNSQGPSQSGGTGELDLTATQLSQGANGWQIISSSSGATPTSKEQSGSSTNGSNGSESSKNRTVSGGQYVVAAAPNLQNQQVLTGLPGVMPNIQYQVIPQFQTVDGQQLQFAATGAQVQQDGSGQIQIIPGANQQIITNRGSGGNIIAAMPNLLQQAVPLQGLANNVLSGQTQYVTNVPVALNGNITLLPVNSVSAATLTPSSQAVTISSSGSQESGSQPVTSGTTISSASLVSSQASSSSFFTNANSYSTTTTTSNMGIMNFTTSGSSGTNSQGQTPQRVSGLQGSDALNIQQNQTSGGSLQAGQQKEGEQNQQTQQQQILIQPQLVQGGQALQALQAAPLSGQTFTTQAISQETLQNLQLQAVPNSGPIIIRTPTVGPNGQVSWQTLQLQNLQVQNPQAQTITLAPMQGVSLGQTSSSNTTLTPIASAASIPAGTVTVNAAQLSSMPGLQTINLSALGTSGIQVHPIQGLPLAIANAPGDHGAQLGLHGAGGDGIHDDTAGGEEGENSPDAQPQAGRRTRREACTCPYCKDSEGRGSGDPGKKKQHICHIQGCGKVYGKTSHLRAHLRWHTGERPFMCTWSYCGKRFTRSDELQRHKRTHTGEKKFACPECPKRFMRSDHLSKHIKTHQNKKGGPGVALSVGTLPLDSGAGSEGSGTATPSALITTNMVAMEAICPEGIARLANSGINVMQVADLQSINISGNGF
Chain of Estrogen receptor (Homo sapiens) (P03372 whole entry, looked up, the tested form may be a part): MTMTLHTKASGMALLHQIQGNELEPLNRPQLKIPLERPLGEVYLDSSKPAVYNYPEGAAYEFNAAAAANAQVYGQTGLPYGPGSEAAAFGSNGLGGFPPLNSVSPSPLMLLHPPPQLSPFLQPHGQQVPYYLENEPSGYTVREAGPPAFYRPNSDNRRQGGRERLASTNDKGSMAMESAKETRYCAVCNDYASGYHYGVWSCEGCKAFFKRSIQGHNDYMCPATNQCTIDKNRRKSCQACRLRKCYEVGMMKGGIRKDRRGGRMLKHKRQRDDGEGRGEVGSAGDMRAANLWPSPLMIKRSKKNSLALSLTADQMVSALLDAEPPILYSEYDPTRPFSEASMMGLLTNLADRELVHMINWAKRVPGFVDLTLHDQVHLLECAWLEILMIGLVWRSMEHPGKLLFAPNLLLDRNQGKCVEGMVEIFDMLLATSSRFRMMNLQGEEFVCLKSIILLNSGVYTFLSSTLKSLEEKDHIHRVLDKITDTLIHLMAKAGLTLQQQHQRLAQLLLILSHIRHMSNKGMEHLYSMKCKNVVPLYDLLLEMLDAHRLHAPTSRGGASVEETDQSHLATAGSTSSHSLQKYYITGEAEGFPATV
Chain of Signal transducer and activator of transcription 3 (Homo sapiens) (P40763 whole entry, looked up): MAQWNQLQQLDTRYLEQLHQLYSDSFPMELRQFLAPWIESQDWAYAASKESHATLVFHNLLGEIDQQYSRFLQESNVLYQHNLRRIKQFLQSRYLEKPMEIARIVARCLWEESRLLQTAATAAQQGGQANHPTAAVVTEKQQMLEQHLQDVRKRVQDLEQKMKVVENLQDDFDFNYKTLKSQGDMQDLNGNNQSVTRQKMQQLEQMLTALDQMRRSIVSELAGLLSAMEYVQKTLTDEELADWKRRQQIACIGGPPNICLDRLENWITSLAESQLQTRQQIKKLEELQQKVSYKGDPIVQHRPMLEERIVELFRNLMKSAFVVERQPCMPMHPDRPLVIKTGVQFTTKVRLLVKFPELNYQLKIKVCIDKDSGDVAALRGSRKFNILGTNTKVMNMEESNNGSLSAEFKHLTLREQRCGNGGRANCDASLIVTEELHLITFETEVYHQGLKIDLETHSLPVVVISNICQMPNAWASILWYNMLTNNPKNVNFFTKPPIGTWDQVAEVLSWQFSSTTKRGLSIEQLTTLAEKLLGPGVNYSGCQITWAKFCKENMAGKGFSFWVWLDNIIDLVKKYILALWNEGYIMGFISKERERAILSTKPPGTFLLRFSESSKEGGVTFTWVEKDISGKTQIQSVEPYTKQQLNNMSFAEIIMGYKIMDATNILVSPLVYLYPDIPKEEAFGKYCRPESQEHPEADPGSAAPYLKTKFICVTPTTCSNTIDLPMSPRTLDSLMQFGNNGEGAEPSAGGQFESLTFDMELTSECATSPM
Chain of Paired box protein Pax-6 (Homo sapiens) (P26367 whole entry, looked up): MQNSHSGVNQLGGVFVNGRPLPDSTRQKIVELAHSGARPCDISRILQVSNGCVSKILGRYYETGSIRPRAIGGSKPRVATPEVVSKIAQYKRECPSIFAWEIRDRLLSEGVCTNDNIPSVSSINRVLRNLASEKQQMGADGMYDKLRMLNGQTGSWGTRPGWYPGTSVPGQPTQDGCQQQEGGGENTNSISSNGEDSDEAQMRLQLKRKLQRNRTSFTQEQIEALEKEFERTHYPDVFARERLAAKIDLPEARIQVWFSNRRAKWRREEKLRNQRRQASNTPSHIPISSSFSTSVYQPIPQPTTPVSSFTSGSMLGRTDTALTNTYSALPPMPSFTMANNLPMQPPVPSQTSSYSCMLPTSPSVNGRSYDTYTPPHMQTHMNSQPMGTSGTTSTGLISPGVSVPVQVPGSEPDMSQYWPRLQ
Chain of Nuclear receptor subfamily 1 group I member 3 (Homo sapiens) (Q14994 whole entry, looked up, the tested form may be a part): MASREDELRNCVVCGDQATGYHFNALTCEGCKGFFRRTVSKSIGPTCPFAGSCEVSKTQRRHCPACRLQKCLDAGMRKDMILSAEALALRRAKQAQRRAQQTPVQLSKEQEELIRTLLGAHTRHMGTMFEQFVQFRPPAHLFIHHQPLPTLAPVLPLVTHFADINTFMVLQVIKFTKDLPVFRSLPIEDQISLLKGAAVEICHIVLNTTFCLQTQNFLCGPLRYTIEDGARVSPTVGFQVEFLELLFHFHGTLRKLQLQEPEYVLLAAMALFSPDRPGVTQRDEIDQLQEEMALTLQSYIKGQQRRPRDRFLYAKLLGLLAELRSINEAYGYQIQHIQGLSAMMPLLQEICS
Chain of X-box-binding protein 1 (Homo sapiens) (P17861 whole entry, looked up): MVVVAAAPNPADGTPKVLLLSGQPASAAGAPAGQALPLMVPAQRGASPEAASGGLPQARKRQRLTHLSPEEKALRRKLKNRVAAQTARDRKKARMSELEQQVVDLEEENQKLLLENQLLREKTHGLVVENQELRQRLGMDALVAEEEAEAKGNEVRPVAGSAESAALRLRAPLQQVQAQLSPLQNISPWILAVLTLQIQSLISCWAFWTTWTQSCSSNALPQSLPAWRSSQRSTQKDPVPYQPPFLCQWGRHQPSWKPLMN
Chain of Steroid hormone receptor ERR1 (Homo sapiens) (P11474 whole entry, looked up, the tested form may be a part): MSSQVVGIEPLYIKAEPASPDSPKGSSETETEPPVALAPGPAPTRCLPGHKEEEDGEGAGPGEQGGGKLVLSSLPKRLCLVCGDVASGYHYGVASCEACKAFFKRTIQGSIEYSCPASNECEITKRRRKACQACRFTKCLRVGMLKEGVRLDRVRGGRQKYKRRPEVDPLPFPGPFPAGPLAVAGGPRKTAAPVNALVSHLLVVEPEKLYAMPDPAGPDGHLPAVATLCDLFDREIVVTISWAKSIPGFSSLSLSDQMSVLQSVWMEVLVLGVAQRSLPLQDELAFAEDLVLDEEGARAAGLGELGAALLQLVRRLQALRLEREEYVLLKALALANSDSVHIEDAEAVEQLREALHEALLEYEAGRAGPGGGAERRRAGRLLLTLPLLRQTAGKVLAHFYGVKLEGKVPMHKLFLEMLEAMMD

With `CN(C)C(=O)Nc1ccccc1`, the result in [1], in [2], in test [4], in [5], in test [6] and in test [7] was inactive. The molecule was classed as inactive in test [8], in test [9], in test [10], in test [11], in [12] and in [13]. Besides, the outcome in test [14] was inactive. For the same molecule, the AC50 in test [3] is 26.5 µM (active).
Take `CC(=O)c1ccc2ccccc2c1`: the outcome in test [1], in test [2], in [3], in [4], in test [5] and in test [6] was inactive. The molecule was classed as inactive in [7], in test [15], in [8], in [9], in test [10] and in test [11]. The call in test [16], in [13], in test [14] and in [17] was inactive. In addition, the AC50 in test [12] was 42.4 µM (active).
With `CCCCC1CCCCC(=O)O1` (configuration not stated), the result in [1], in test [2], in [3], in [5], in test [6] and in test [7] was inactive. Besides, the result in test [8], in test [9], in [10], in test [18], in test [19] and in [11] was inactive. The call in test [16], in test [12], in [13] and in test [14] was inactive. The AC50 in test [4] was 44.3 µM (active).
For `CCC=C(C)C=O`, the result in test [1], in test [2], in test [4], in test [5], in test [6] and in test [7] was inactive. For the same molecule, the molecule was called inactive in test [8], in test [9], in [10], in test [18], in test [11] and in [16]. The outcome in test [20], in [13], in test [14] and in test [17] was inactive. Moreover, the AC50 in test [3] is 24.7 µM (active); in [19] it was 0.643 µM (active); in [12], 15.3 µM (active).
